Laboratory results as given in PubChem BioAssay AID602440 (Sanford-Burnham Center for Chemical Genomics, 2012).
In all, about 360,000 compounds went through this assay and about 2,300 (0.64%) were called active. No stated cut-off is given here; in the data, active means inhibition mostly above about 40% (no sharp cut-off); inactive means mostly below about 27%. Shown is part of a subset that was picked to be rich in actives.

These compounds were tested against Sentrin-specific protease 8 (Homo sapiens) (UniProt Q96LD8) (assay: human SENP8 protease inhibitors, primary screen, biochemical, fluorescence, Nedd8 protein substrate, uHTS (AID 602440)). Details: recombinant SENP8, Nedd8 substrate fluorescence; at 20 µM; hits give high values.
Sentrin-specific protease 8 (Homo sapiens), sequence (Q96LD8 whole entry, looked up): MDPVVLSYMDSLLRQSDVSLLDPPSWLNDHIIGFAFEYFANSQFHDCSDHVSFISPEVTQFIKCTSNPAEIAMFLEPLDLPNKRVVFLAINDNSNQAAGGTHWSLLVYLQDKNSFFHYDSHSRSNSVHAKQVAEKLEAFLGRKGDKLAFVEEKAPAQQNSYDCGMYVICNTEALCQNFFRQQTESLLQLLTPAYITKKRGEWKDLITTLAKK

Compound | inhibition
CC(C)c1nc2oc3c(N4CCN(C)CC4)ncnc3c2c2c1CCC2 | -130% (inactive)
CCc1ccccc1NC(=O)[C@@H]1CCC(=O)N1C1OC(=O)c2c1ccc(OC)c2OC (stereo partly drawn) | 58.1% (active)
COc1ccc(Br)c(Cn2c(C)c(C(=O)NCc3cccs3)sc2=O)c1 | 3.5% (inactive)
Cc1nc(SCC(=O)c2ccccc2)c([N+](=O)[O-])[nH]1 | 41.9% (active)
COc1ccc2c(C(=O)c3ccc(C)cc3)n(CCC(N)=O)[n+]([O-])c2c1 | 2.6% (inactive)
c1ccc(-c2c[nH]c(-c3ccccc3)c2)cc1 | -22% (inactive)
N#Cc1cccc(NC(=O)CN2CCCCCC2)c1 | 7.3% (inactive)
Cc1ccc(S(=O)(=O)N(CC(=O)NN=C2CCN(C)CC2)c2ccc(F)cc2)cc1 | 10.4% (inactive)
Clc1ccc(C2[C@H]3CN(CC4CCCCC4)[C@H](c4ccccc4)C34CC2(c2cccnc2)C4)cn1 (stereo partly drawn) | 7.6% (inactive)
Cc1ccc2nc(Nc3ncc4c(n3)CC(C)(C)CC4=O)nc(C)c2c1 | -28.2% (inactive)
CCOc1ccc(S(=O)(=O)N2CCN=C2Cc2ccccc2)cc1C | 23.3% (inactive)
O=C(CSc1nnnn1C1CCCC1)Nc1ccc2c(c1)OCCO2 | 7% (inactive)
COc1ccc(CCNC(=O)COC(=O)C2CC2C)cc1 (stereo not drawn) | 9.7% (inactive)
O=C(N=C1SC2CS(=O)(=O)CC2N1Cc1ccccc1)c1ccccc1 (stereo not drawn) | 13.8% (inactive)
COc1ccc(OC)c(NC(=O)c2cccc(S(=O)(=O)N3CCN(C(C)=O)CC3)c2)c1 | 13.3% (inactive)
O=C(c1ccccc1)N1CCN(c2ccc([N+](=O)[O-])c(NCc3ccco3)c2)CC1 | 41.8% (active)
CN1C2CCC1CC(NC(=O)c1ccc([N+](=O)[O-])cc1)C2 (stereo not drawn) | 17.8% (inactive)
OC(COCC1COc2ccccc2O1)CN1CCN(c2ccc(F)cc2)CC1 (stereo not drawn) | 16.7% (inactive)
O=[N+]([O-])c1ccc(N2CCN(c3ccc(O)cc3)CC2)c(Cl)c1 | 26.5% (inactive)
COc1ccc(N(CC(=O)Nc2ccc(C)cc2C)S(=O)(=O)c2ccccc2[N+](=O)[O-])c(OC)c1 | 10.2% (inactive)
C/C=N/NC(=O)CCCC(=O)N/N=C/C | 6.6% (inactive)
C=CCOc1ccc(C(=O)Nc2ccccc2C(=O)N2CCCC2)cc1 | 0.4% (inactive)
COc1cccc(CCNC(=O)COc2cccc3c2OC(C)(C)C3)c1 | 20.6% (inactive)
COCCNC(=S)N1CCC(NC(=O)C23CC4CC(CC(C4)C2)C3)CC1 | 8.9% (inactive)
COc1cccc(N(Cc2nnc3n2CCCCC3)C(=O)Nc2ccccc2F)c1 | 9.7% (inactive)
Cc1[nH]n(C)c(=O)c1N=Nc1ccc(S(C)(=O)=O)cc1 | 28.1% (inactive)

Compound | inhibition
O=C1Nc2ccc([N+](=O)[O-])cc2C1=Nc1cccc(CO)c1 | 65.6% (active)
Cn1c2c(c(=O)n(C)c1=O)C(c1ccc(O)cc1)Nc1ccccc1O2 (stereo not drawn) | 23% (inactive)
Cc1ccc(N(Cc2ccccc2O)C(=O)c2ccccc2F)cc1 | 43.7% (active)
CN(CC(=O)NNC(=O)CNC(=O)c1ccccc1Cl)S(=O)(=O)c1ccc(Cl)cc1 | 10.1% (inactive)
COc1cccc2c1C(=O)c1c(O)c3c(c(O)c1C2=O)CC(O)(C(C)=NNC(=O)c1ccc(Cl)c(Cl)c1)CC3OC1CC(N)C(O)C(C)O1 (stereo not drawn) | 46.6% (active)
CCOC(=O)c1sc2nc(C)nc(Nc3ccc(OC)c(OC)c3)c2c1C | -82.2% (inactive)
O=S(=O)(Nc1ccc(-n2cnnn2)cc1)c1ccc(Cl)cc1 | 5.5% (inactive)
COc1ccc2[nH]c(=O)c(CN(Cc3cccnc3)S(=O)(=O)c3ccccc3F)cc2c1 | -316% (inactive)
COc1cc(/C=C/CO)cc(OC)c1O[C@@H]1O[C@H](CO)[C@@H](O)[C@H](O)[C@H]1O | -20.9% (inactive)
Cc1cc(C)cc(NC(=O)CCN2C(=O)c3ccccc3C2=O)c1 | 8.2% (inactive)
O=[N+]([O-])c1c(NCCO)cc(Sc2nc3ccccc3s2)c2nonc12 | 75.9% (active)
CONC(=O)c1cc(OCC(F)(F)F)ccc1OCC(F)(F)F | 21.1% (inactive)
CC(=O)NC(CC(=O)Nc1nccs1)c1ccccc1 (stereo not drawn) | 20.4% (inactive)
Cc1nc(C(=O)NCc2ccccc2)sc1C1(C)CC(c2cccnc2)=NO1 (stereo not drawn) | 8.5% (inactive)
COc1cc(NC(=O)c2cc([N+](=O)[O-])ccc2Br)ccc1NC(=O)c1ccco1 | 32.3% (inactive)
O=C(Nc1ccc(C(=O)NCc2ccccc2Cl)cc1)C1=CSCCO1 | -35.3% (inactive)
O=C(CCN1CCCCC1)Nc1ccc(F)c(F)c1 | 19.3% (inactive)
CC(C)c1ccc(NC(=O)[C@@H](NC(=O)N2CC(=O)Nc3ccccc32)C(C)C)cc1 | 8.3% (inactive)
CCOC(=O)C1CCCCN1Cc1ccc(OC)c(OC)c1OC (stereo not drawn) | -4.4% (inactive)
Nc1ccc2[nH]c(=S)sc2c1 | -81.4% (inactive)
CS(=O)(=O)c1ccc(C(=O)OCC(=O)NNC(=O)COc2ccc(Cl)cc2)cc1 | 11.8% (inactive)
COc1ccc(C(=O)Oc2ccc(-c3nnco3)cc2)cc1S(=O)(=O)N1CCOCC1 | 20.2% (inactive)
CC(C)(C)CN1CCNC(=O)C1CC(=O)NC1Cc2ccccc2C1 (stereo not drawn) | -47.4% (inactive)
COc1ccc(C(=O)C(C)OC(=O)c2cccc(S(=O)(=O)Nc3c(C)n(C)n(-c4ccccc4)c3=O)c2)cc1 (stereo not drawn) | 5.8% (inactive)
CCN(CC)CCN(C)C(c1ccnc2ccccc12)c1nnnn1-c1ccc2c(c1)OCCO2 (stereo not drawn) | 7.5% (inactive)
Cc1ccc(CN2CCCOCCS2(=O)=O)cc1 | 13.5% (inactive)

Compound | inhibition
O=C(c1cc2cc(Br)cc(Br)c2oc1=O)N1CCOCC1 | -4.2% (inactive)
Cc1cc(C=O)c(C)n1-c1ccc(NC2CCCCC2)c([N+](=O)[O-])c1 | 56.6% (active)
CN(CC(=O)Nc1ccccc1Cl)C(=O)c1ccccc1SCC(=O)N1CCCC1 | 3.2% (inactive)
CCOC(=O)/C(=N\Nc1ccccc1[N+](=O)[O-])c1csc(Nc2ccccc2)n1 | 52.3% (active)
Nc1c(C(=O)c2cccs2)sc2nsc(SCCN3CCCCC3)c12 | 16.8% (inactive)
CCn1c(CNC(=O)c2cc(OC)c(OC)c(OC)c2)cc2cc(C)ccc21 | -19.2% (inactive)
NC(=O)COC(=O)c1cc(S(=O)(=O)N2CCN(c3ccccc3)CC2)ccc1Cl | 14.7% (inactive)
O=c1[nH]n2c(=O)c3c([nH]c2c1N=Nc1ccccc1)CCC3 | 46.3% (active)
O=C1[C@@H](c2ccccc2)[C@@H](c2ccccc2)N1c1cccnc1 | -26.4% (inactive)
CN=C1SC(CC(=O)Nc2ccc(C(=O)O)cc2)C(=O)N1C (stereo not drawn) | 16.1% (inactive)
Nc1nnn(CC(=O)N/N=C/c2ccccc2)n1 | -8.5% (inactive)
OCc1n[nH]c(CO)n1 | 6.5% (inactive)
COc1ccc(NC(=O)CCNS(=O)(=O)c2ccc3c(c2)c(=O)n(C)c(=O)n3C)cc1OC | 9.5% (inactive)
Cc1c(CC(=O)N2CCN(C(=O)C3COc4ccccc4O3)CC2)c(=O)oc2c(O)c(O)ccc12 (stereo not drawn) | -291% (inactive)
CCN(CC)C(=O)CC1(c2ccccc2OC)CCOC(C(C)C)C1 (stereo not drawn) | 4% (inactive)
O=C(/C=C/c1cccs1)NCc1cccnc1 | -2.1% (inactive)
CC1(C)CC(=O)C(N=Nc2ccc(S(=O)(=O)N3CCCCCC3)cc2)=C(O)C1 | 41% (active)
COc1ccc(OC)c(C(O)c2nc3ccccc3n2C)c1 (stereo not drawn) | 15.4% (inactive)
Cc1ccccc1NCC(=O)N/N=C\c1ccc([N+](=O)[O-])s1 | 45.1% (active)
CCOc1ccc(C(c2c(C)[nH][nH]c2=O)c2c(C)[nH][nH]c2=O)cc1OCC | 53.9% (active)
O=C(O)c1cc(S(=O)(=O)Nc2ccc3cn[nH]c3c2)ccc1Br | -90.8% (inactive)
CC(C)[C@H](NC(=O)N1CC(=O)Nc2ccccc21)C(=O)N[C@@H](Cc1c[nH]c2ccccc12)C(=O)O | 57.9% (active)
CCC(=O)c1ccc(OCC(=O)OCC(=O)N2CCc3ccccc3C2)cc1 | 18.9% (inactive)
CC1=C/C(=N\OS(=O)(=O)c2ccccc2)C=CC1=O | 52.9% (active)
COC(=O)c1ccccc1NC(=O)C1CCN(C(=O)N2CCOc3ccccc32)CC1 | -37.2% (inactive)
CCN(CC)S(=O)(=O)c1ccc2c3c(cccc13)C(=O)S2 | -49.2% (inactive)

Compound | inhibition
Cc1ccc(C(=O)N/C(=C/c2ccc(-c3cccc([N+](=O)[O-])c3)o2)C(=O)NCCCN(C)C)cc1 | 51.7% (active)
CC1(C)CC(=O)C(N=Nc2c(F)cccc2F)=C(O)C1 | 24.6% (inactive)
O=C(CCN1C(=O)COc2ccccc21)NCCCN1CCN(c2ccc(F)cc2)CC1 | 12.7% (inactive)
COc1ccc(-c2[nH]ncc2CN(C)Cc2cc(C)[nH]n2)c(F)c1 | 8.6% (inactive)
Cc1ccc2c(c1)-c1c(ssc1=S)C(C)(C)N2C(=O)CN1C(=O)c2ccccc2C1=O | 50% (active)
CCN=C1SC(CC(=O)Nc2ccc(C)cc2)C(=O)N1CC (stereo not drawn) | 40.5% (active)
CCS(=O)(=O)Nc1ccc(C(=O)NCCSc2ccccc2)cc1 | 23.1% (inactive)
O=C(CN(C(=O)c1csnn1)c1cccc(F)c1)NCc1ccc(F)cc1 | 8.3% (inactive)
COC(=O)CNC(=O)c1ccc2c(c1)S(=O)(=O)c1ccccc1C2=O | 23.2% (inactive)
Cc1ccc(C(=O)N2CC(=O)Nc3ccc(F)cc3C2c2ccc(F)cc2)cc1 (stereo not drawn) | 4.1% (inactive)
Cc1ccc(Nc2nc(CSc3nnc(-c4ccncc4)n3-c3ccccc3C)cs2)cc1 | 11.2% (inactive)
CC/C(=N/Nc1ccccc1)c1cnnc(SC)n1 | 61.2% (active)
CC(=O)c1ccc(OCC(=O)N(C)C2CCS(=O)(=O)C2)cc1 (stereo not drawn) | 18.3% (inactive)
Cc1ccc(N(C(=O)CC2NC(=O)NC2=O)C2(C(=O)NC3CCCC3)CCCCC2)cc1 (stereo not drawn) | 21.4% (inactive)
O=C(C[C@H]1C(=O)N(c2ccc(F)c(F)c2)C[C@@H]1Cc1ccccc1)Nc1ccccc1 | 1.6% (inactive)
CCC(C)(C)NC(=O)C(c1ccc(O)cc1)N(Cc1ccco1)C(=O)CCC(=O)Nc1ccccn1 (stereo not drawn) | -20.6% (inactive)
CC1(C)Cc2cccc(OCC(=O)Nc3nccs3)c2O1 | 42.4% (active)
C[C@@H](O)c1nc2ccccc2n1N | 19% (inactive)
CC(=O)NNc1cc(=O)c2c(=O)n(C)c(=O)n(C)c2[nH]1 | 15.9% (inactive)
CN(C)C(=O)c1cccc(-c2cnc3c(NC=O)cc(-c4ccc(C(=O)N5CCOCC5)cc4)cn23)c1 | -177% (inactive)
Cc1cc(C)nc(SCc2nnc(SCC(=O)OC3CCCCC3)o2)n1 | 6.5% (inactive)
COc1cc(C(=S)N2CCOCC2)cc(OC)c1OC(=O)c1cc([N+](=O)[O-])c(C)c([N+](=O)[O-])c1 | 27.5% (inactive)
CCN(CC(=O)NC1CCS(=O)(=O)C1)S(=O)(=O)c1ccccc1 (stereo not drawn) | 3.6% (inactive)
CCOc1ccc(NCCC(=O)c2ccc3c(c2)OCO3)cc1 | 37.1% (active)
COCC1CCCN(Cc2cn[nH]c2-c2cc3ccccc3o2)C1 (stereo not drawn) | 9.9% (inactive)
